Test results reported in PubChem BioAssay (NCATS).
Values without a mark were called inactive. Activity calls are given as the source filed them. No rule for the calls is given here.

What follows are compounds tested on HIV-1 nucleocapsid protein NCp7 (binding to TG oligonucleotide) (assay: HIV Nucleocapsid (AID 346;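 also: potency is for inhibitors that block NC binding and lower polarization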)). Conditions: HIV-1 NC / fluorescein-TGTGTGTG probe, fluorescence polarization.
Outline: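 10 nM TG4xF probe with 100 nM nucleocapsid protein in high-salt Hepes pH 7.5 (250mM NaCl) containing 1uM ZnCl2 and reducing agents. Compound inhibition of binding was read as fluorescein polarization after 1 hr at room temperature.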
Potency is read from the fitted curve at half-maximal effect.

| Compound | Potency |
| --- | --- |
| COc1cccc(Nc2ncc3ncc(=O)n(C4CC4)c3n2)c1 | > 4 µM |
| O=C(Nc1ccccc1)N1CC2(CCN(C(=O)c3ccco3)CC2)C1 | > 20 µM |
| CC(C)NC(=O)N1CCC2(CC1)CCN(C(=O)c1cnccn1)CC2 | > 20 µM |
| COc1ccc(Oc2ncc3nc(C)c(=O)n(-c4ccccc4)c3n2)cc1 | > 20 µM |
| Cn1cc(-c2nc3cncnc3n(-c3ccccc3)c2=O)c2ccccc21 | 4.43 µM (active) |
| COc1ccc(-c2nc3cnc(N4CCOCC4)nc3n(Cc3cccs3)c2=O)cc1 | > 20 µM |
| COCCn1c(=O)cnc2cnc(OCc3ccccc3)nc21 | > 20 µM |
| COc1ccc2[nH]cc(CCNc3ncnc4ccc(-c5cccnc5)cc34)c2c1 | > 20 µM |
| O=C(c1csnn1)N1CCC2(CC1)CN(Cc1cc(C(F)(F)F)cc(C(F)(F)F)c1)C2 | > 20 µM |
| CS(=O)(=O)N1CCC2(CCN(Cc3nccs3)CC2)CC1 | > 20 µM |
| CN(C)c1ccc(-c2nccc(Nc3ccc(F)cc3)n2)cc1 | > 20 µM |
| O=C(c1ccncc1)N1CCC2(CCN(Cc3ccccc3)CC2)CC1 | > 20 µM |
| COc1ccc(Oc2ncc3nc(-c4ccc(Cl)cc4)c(=O)n(C4CC4)c3n2)cc1 | > 20 µM |
| COc1ccc(-c2nc3cnc(N(C)C)nc3n(-c3ccccc3)c2=O)cc1 | > 20 µM |
| CC(C)CN1CC[C@@]2(CCCN(C(=O)c3cnccn3)C2)C1 | > 4 µM |
| COc1ccc(C(=O)N2CCC3(CC2)CN(c2ccccn2)C3)cc1 | > 20 µM |
| Cc1noc(C)c1-c1cc(NCc2ccccc2)ncn1 | > 20 µM |
| COc1ccccc1CNc1ncnc2ccc(-c3cccc(C#N)c3)cc12 | > 20 µM |
| COc1cccc(-c2nc(N(C)C)c3ccccc3n2)c1 | > 20 µM |
| COc1ccc(NC(=O)N2CC3(CCN(C(=O)c4c(C)noc4C)CC3)C2)cc1 | > 20 µM |

| Compound | Potency |
| --- | --- |
| c1ccc2c(-n3ccnc3)nc(-c3ccoc3)nc2c1 | > 20 µM |
| COc1ccccc1-c1ccc2ncnc(N(C)C)c2c1 | > 20 µM |
| O=S(=O)(c1ccccc1)N1CCC2(CC1)CN(c1ccncc1)C2 | > 20 µM |
| Cn1cccc1C(=O)N1CCC[C@@]2(CCN(Cc3ccc(C#N)cc3)C2)C1 | > 20 µM |
| O=S(=O)(c1ccccc1)N1CCC2(CC1)CN(C(c1ccccc1)c1ccccc1)C2 | > 20 µM |
| COc1ccc(NC(=O)N2CCCC3(CCNCC3)C2)cc1 | > 20 µM |
| COc1cccc(Cn2c(=O)c(CCc3ccccc3)nc3cnc(N4CCNCC4)nc32)c1 | > 20 µM |
| COc1ccccc1CNc1cc(-c2ccccc2C(F)(F)F)ncn1 | > 20 µM |
| Cc1cccc(CNc2ccnc(-c3ccc(N(C)C)cc3)n2)c1 | > 20 µM |
| O=c1c(-c2ccc(F)c(F)c2)nc2cncnc2n1Cc1ccc(F)cc1 | > 20 µM |
| Cc1ccccc1-c1ccc2ncnc(N(C)C)c2c1 | > 20 µM |
| COc1cccc(-c2nc(NCCN3CCOCC3)c3ccccc3n2)c1 | > 20 µM |
| COc1ccc(C(=O)N2CCC[C@@]3(CCN(c4ccccn4)C3)C2)cc1 | > 20 µM |
| Cc1noc(C)c1C(=O)N1CCC2(CCN(C(=O)NC(C)C)CC2)CC1 | > 20 µM |
| COCCn1c(=O)c(C)nc2cnc(Oc3ccc(OC)cc3)nc21 | > 20 µM |
| N#CCCn1c(=O)c(-c2cccs2)nc2cnc(N3CCOCC3)nc21 | 4.26 µM (active) |
| COc1ccc(CNc2cc(-c3cccc(NS(C)(=O)=O)c3)ncn2)c(OC)c1 | > 20 µM |
| Clc1ccccc1-c1nccc(NCCN2CCOCC2)n1 | > 20 µM |
| Cc1cnc(CNc2ncnc3ccc(-c4ccc(N(C)C)cc4)cc23)cn1 | > 20 µM |
